# Source: PubChem BioAssay (NCATS)
# Inconclusive results are not listed. A call without a number means that no potency is given here. The source made the active and inactive calls. Calls come from the whole dose curve; as a rule, active = well fitted cell-killing curve with a large enough effect; inconclusive = small, poorly fitted or top-dose-only effect, or effect the other way; inactive = flat fitted curve, though single readings scatter. Where a SMILES comes first, the peptide text is derived from it.
# System: HeLa
# Assay: Primary qHTS to identify gynecologic anti-cancer compounds using libraries of approved drugs and bioactive compounds (AID 1345084); note: nearly all actives have a fitted effect of over 55% in size
# Settings: Gynecologic cancer cell panel viability, ATPlite luminescence, 48 h; series mostly up to 57.5 µM
# Outline: (§1)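 In this quantitative HTS, cell killing is estimated from loss of ATP-dependent luciferase light. Cells see five compound concentrations over a 48 h exposure.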
row,Structure (SMILES),Potency
1,CC1(C)CC(=O)N(CCCCN2CCN(c3ncccn3)CC2)C(=O)C1,inactive
2,C=C1CC[C@H]2[C@@](C)(CCC(O)[C@@]2(C)CO)[C@@H]1C/C=C(/C(=O)O)C(O)CO (stereo partly specified),inactive
3,COc1cc(/C=C/C(=O)OC2CC(C)=C(C(=O)O)/C2=C/CO[C@@H]2O[C@H](CO)[C@@H](O)[C@H](O)[C@H]2O)ccc1O (stereo partly specified),inactive
4,CC(=O)OCC1=C[C@H](O)[C@@H]2C(C(=O)O)=CO[C@@H](O[C@@H]3O[C@H](CO)[C@@H](O)[C@H](O)[C@H]3O)[C@H]12,inactive
5,C=CC(C)(C)O[C@@H]1O[C@H](CO[C@@H]2OC[C@](O)(CO)[C@H]2O)[C@@H](O)[C@H](O)[C@H]1O,inactive
6,COC(=O)[C@@H]1C2CC3c4[nH]c5ccccc5c4CCN3CC2CC[C@@H]1O (stereo partly specified),inactive
7,FC(F)(F)c1cc(C(F)(F)F)c2ccc3nc(-c4nnco4)cn3c2n1,inactive
8,COC(=O)C1=COC(OC2OC(CO)C(O)C(O)C2O)C2C1CC(OC(=O)C(O)CC(=O)O)C2C (stereo unspecified),inactive

# System: Hek293T
# Assay: as above
# Settings: Gynecologic cancer cell panel viability, ATPlite luminescence, 48 h, control line for the selectivity index; series mostly up to 57.5 µM
# Outline: as §1
Structure (SMILES),Potency,"activity change, negative = cytotoxicity"
Nc1nc(CC(=O)Nc2ccc(CCNCC(O)c3ccccc3)cc2)cs1 (stereo unspecified),inactive,–
COc1ccc([C@@H]2N[C@H](C(=O)O)Cc3c2[nH]c2ccccc32)cc1CN1CCN(c2ccccc2F)CC1,inactive,–
CC1NC(=O)CNC(=O)C(C(C)C)NC(=O)C2CCCN2C(=O)C(C(C)C)NC(=O)C(Cc2c[nH]c3ccccc23)NC1=O (stereo unspecified) (cyclo(GAWVPV); configuration not given here),inactive,–
CC(C)(C)c1cc(CN2CCN(CC(O)c3ccc(Cl)cc3)CC2)cc(C(C)(C)C)c1O (stereo unspecified),inactive,–
CC[C@@H](c1ccc(F)c(F)c1)n1c(C(=O)OC)c(-c2ccno2)[nH]c1=S,inactive,–
O=C(O)C[C@H]1CCC(=O)[C@@H]1C/C=C\CCOC1OC(CO)C(O)C(O)C1O (stereo partly specified),inactive,–
N#Cc1ccc2[nH]c(O)c(-c3ccc(CN4CCOCC4)cn3)c2c1,inactive,–
C=Cc1cc(O)cc2nc(-c3ccc(O)c(F)c3)oc12,inactive,–
COc1ccc(C(OC2OC(CO)C(O)C(O)C2O)C(C)O)cc1 (stereo unspecified),inactive,–
CC1CCC2(C(=O)OC3OC(COC4OC(CO)C(O)C(O)C4O)C(O)C(O)C3O)CCC3(C)C(=CCC4C5(C)CCC(O)C(C)(C(=O)O)C5CCC43C)C2C1(C)O (stereo unspecified),–,2.24% [at 11.6 µM] (inactive)
Cc1cc(N2CCCCC2)nc2ccccc12,inactive,–
C=CC1(C)CC2=CCC3C(C)(C(=O)O)CCCC3(C)C2CC1OC(C)=O (stereo unspecified),inactive,–
Cc1cc(Nc2ncc(Cl)c(Nc3ccccc3S(=O)(=O)C(C)C)n2)c(OC(C)C)cc1C1CCNCC1,inactive,–
CCn1c2ccccc2c2cc(CNC)ccc21,inactive,–
O=S(=O)(NC1CCNCC1)c1cc(S(=O)(=O)c2ccccc2)ccc1C(F)(F)F,inactive,–
CC1CCC2(C(=O)OC3OC(CO)C(O)C(O)C3O)CCC3(C)C(=CCC4C5(C)CC(O)C(O)C(C)(C(=O)O)C5CCC43C)C2C1(C)O (stereo unspecified),inactive,–
Cc1nnc(C(C)C)n1C1CC2CCC(C1)N2CC[C@H](NC(=O)C1CCC(F)(F)CC1)c1ccccc1 (stereo partly specified),inactive,–
Cc1nn(C)c2c1C(c1ccc(C(F)(F)F)cc1)C(C#N)=C(N)O2 (stereo unspecified),inactive,–
CC(=O)[C@@H]1CC[C@]2(C(=O)O)CC[C@]3(C)C(CCC4[C@@]5(C)CC[C@H](O)C(C)(C)C5CC[C@]43C)C12 (stereo partly specified),inactive,–

Structure (SMILES),Potency,"activity change, negative = cytotoxicity"
COc1cc(/C=C/C(=O)OC(C)(C)C(OC2OC(CO)C(O)C(O)C2O)C(=O)OCc2ccc(OC3OC(CO)C(O)C(O)C3O)cc2)ccc1O (stereo unspecified),inactive,–
Cc1cn2c(N)c(Cl)cc(C(=O)NCC3CCN(CC(C)C)CC3)c2n1,inactive,–
CC(C)=CCC[C@](C)(O[C@@H]1O[C@H](CO[C@@H]2OC[C@@H](O)[C@H](O)[C@H]2O)[C@@H](O)[C@H](O)[C@H]1O)[C@H]1CC[C@]2(C)[C@@H]1[C@H](O)C[C@@H]1[C@@]3(C)CC[C@H](O[C@@H]4O[C@H](CO)[C@@H](O)[C@H](O)[C@H]4O[C@@H]4O[C@H](CO)[C@@H](O)[C@H](O)[C@H]4O)C(C)(C)[C@@H]3CC[C@]12C,inactive,–
COc1ccc2c(c1)OC[C@]1(O)c3cc4c(cc3O[C@H]21)OCO4,inactive,–
COC1=CC(=O)O[C@@H](/C=C/c2ccccc2)[C@@H]1O,inactive,–
CCOC(=O)N1CCC(NCCNC(=O)c2ccccc2C)CC1,inactive,–
C=C[C@@]1(C)CC(=O)C2[C@](C)(O1)[C@@H](OC(C)=O)[C@@H](O)[C@H]1C(C)(C)CCC[C@]21C (stereo partly specified),–,-0.239% [at 11.6 µM] (inactive)
O=C1N(CC2CCCCN2)CCN1c1ccccc1 (stereo unspecified),inactive,–
COc1cc(C(C)=O)ccc1O[C@@H]1O[C@H](CO[C@@H]2O[C@@H](C)[C@H](O)[C@@H](O)[C@H]2O)[C@@H](O)[C@H](O)[C@H]1O,inactive,–
COC(=O)[C@@]1(O)C=CC[C@@H]2[C@@]3(C)C[C@@H](c4ccoc4)OC(=O)[C@H]3CC[C@]21C,inactive,–
COc1ccc(C(=O)O[C@H]2CC(C)=CC[C@@]3(C)[C@@H](OC(C)=O)C[C@@](O)(C(C)C)[C@H]23)cc1,inactive,–
CC1(C)CC(=O)N(CCCCN2CCN(c3ncccn3)CC2)C(=O)C1,inactive,–
C=C1CC[C@H]2[C@@](C)(CCC(O)[C@@]2(C)CO)[C@@H]1C/C=C(/C(=O)O)C(O)CO (stereo partly specified),inactive,–
COc1cc(/C=C/C(=O)OC2CC(C)=C(C(=O)O)/C2=C/CO[C@@H]2O[C@H](CO)[C@@H](O)[C@H](O)[C@H]2O)ccc1O (stereo partly specified),inactive,–
CC(=O)OCC1=C[C@H](O)[C@@H]2C(C(=O)O)=CO[C@@H](O[C@@H]3O[C@H](CO)[C@@H](O)[C@H](O)[C@H]3O)[C@H]12,inactive,–
C=CC(C)(C)O[C@@H]1O[C@H](CO[C@@H]2OC[C@](O)(CO)[C@H]2O)[C@@H](O)[C@H](O)[C@H]1O,inactive,–
COC(=O)[C@@H]1C2CC3c4[nH]c5ccccc5c4CCN3CC2CC[C@@H]1O (stereo partly specified),inactive,–
FC(F)(F)c1cc(C(F)(F)F)c2ccc3nc(-c4nnco4)cn3c2n1,inactive,–
COC(=O)C1=COC(OC2OC(CO)C(O)C(O)C2O)C2C1CC(OC(=O)C(O)CC(=O)O)C2C (stereo unspecified),inactive,–
